Data taken from article PMC7862700, “An all-to-all approach to the identification of sequence-specific readers for epigenetic DNA modifications on cytosine”.

Experiments:
Test in all cases: DAPPL (digital affinity profiling via proximity ligation, sequencing); 10 mM Tris-HCl pH 7.5, 50 mM NaCl, 1 mM DTT, 4% glycerol, room temperature, 30 min; GST-TFs on glutathione beads, 16-mer random dsDNA library, 0.1% formaldehyde crosslink after washing; high values mean tight binding
FLI1 = target: T1, FLI1 (Homo sapiens, UniProt Q01543 1-452); settings: protein: recombinant; tags: N-terminal GST; dsDNA, one strand shown
T1 sequence: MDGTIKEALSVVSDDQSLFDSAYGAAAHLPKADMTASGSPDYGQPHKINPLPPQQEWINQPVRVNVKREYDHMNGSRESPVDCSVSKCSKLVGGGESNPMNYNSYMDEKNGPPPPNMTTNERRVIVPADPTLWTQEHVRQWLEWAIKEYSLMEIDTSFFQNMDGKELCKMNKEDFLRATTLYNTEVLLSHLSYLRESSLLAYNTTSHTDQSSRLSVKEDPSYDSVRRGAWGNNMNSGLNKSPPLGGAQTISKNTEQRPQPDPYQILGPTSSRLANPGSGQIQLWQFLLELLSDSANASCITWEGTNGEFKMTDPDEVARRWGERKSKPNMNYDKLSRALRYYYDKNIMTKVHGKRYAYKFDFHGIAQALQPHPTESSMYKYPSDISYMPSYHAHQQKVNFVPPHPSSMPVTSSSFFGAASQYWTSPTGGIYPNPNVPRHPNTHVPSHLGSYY
Summary of the method: (§1)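 Binding signal is given per hexamer as its read frequency for a factor divided by its frequency in the tag-only sample. GST-fused human transcription factors were expressed in yeast, captured on glutathione beads, barcoded with DNA and pooled with that sample, then incubated with 200 nmole of a 16-mer random double-stranded DNA library in Tris/NaCl/DTT/glycerol buffer for 30 min at room temperature. The pools were then washed, crosslinked, proximity-ligated, amplified by PCR and sequenced on an Illumina NextSeq500.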

ELK1 = target: T2, ELK1 (Homo sapiens, UniProt P19419 1-428); settings: protein: recombinant; tags: N-terminal GST; dsDNA, one strand shown
T2 sequence: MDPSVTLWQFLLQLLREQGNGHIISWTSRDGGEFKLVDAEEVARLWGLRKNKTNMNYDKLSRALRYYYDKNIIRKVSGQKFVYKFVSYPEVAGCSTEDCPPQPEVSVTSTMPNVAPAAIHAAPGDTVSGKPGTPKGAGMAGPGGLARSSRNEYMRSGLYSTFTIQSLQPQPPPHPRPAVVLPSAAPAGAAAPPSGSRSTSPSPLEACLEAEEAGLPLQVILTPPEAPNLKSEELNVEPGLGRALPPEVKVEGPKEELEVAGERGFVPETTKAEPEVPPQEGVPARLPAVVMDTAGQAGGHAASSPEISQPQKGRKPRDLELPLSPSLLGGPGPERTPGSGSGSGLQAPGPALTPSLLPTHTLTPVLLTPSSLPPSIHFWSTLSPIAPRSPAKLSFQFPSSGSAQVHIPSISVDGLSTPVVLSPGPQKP
Summary of the method: as §1

GABPA = target: T3, GABPA (Homo sapiens, UniProt Q06546 1-454); settings: protein: recombinant; tags: N-terminal GST; dsDNA, one strand shown
T3 sequence: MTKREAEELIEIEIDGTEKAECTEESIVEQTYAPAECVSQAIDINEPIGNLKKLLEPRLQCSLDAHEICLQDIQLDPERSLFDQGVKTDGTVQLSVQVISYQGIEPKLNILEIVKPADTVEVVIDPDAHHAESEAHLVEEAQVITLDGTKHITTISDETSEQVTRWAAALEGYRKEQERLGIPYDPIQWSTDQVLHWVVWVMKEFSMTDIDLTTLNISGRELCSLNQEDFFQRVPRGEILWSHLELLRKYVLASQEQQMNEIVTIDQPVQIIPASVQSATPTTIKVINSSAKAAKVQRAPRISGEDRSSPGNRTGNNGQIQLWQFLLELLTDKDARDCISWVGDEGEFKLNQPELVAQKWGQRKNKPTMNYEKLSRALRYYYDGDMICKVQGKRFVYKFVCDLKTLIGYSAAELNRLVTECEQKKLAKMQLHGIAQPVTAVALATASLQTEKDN
Summary of the method: as §1

ERG = target: T4, ERG (Homo sapiens, UniProt P11308 1-479); settings: protein: recombinant; tags: N-terminal GST; dsDNA, one strand shown
T4 sequence: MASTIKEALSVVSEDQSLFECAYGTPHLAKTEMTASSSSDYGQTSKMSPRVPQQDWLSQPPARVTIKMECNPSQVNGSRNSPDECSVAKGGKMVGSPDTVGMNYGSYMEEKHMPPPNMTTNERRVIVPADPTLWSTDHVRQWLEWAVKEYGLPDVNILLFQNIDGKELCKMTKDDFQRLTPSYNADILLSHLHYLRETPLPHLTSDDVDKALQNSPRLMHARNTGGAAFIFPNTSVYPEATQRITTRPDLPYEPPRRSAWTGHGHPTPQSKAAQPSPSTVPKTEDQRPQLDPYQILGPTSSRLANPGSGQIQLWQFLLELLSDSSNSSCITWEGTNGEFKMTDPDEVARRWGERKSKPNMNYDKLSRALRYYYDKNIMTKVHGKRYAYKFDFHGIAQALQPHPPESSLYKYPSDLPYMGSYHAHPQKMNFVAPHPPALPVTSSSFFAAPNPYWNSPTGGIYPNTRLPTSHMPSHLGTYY
Summary of the method: as §1

ELF1 = ELF1 (Homo sapiens, UniProt P32519 1-619); settings: protein: recombinant; tags: N-terminal GST; dsDNA, one strand shown
Summary of the method: as §1

EHF = target: T5, EHF (Homo sapiens, UniProt Q9NZC4 1-300); settings: protein: recombinant; tags: N-terminal GST; dsDNA, one strand shown
T5 sequence: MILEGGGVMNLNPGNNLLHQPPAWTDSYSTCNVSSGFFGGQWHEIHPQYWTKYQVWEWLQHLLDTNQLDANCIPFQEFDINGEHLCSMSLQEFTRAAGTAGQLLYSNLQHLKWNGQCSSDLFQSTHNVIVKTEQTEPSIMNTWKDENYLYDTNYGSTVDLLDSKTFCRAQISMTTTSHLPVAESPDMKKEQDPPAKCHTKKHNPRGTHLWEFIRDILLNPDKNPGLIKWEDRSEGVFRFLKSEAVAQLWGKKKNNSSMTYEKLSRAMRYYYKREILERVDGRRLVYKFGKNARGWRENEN
Summary of the method: as §1

SPI1 = SPI1 (Homo sapiens, UniProt P17947 1-270); settings: protein: recombinant; tags: N-terminal GST; dsDNA, one strand shown
Summary of the method: as §1

SPIB = SPIB (Homo sapiens, UniProt Q01892 1-262); settings: protein: recombinant; tags: N-terminal GST; dsDNA, one strand shown
Summary of the method: as §1

ELK3 = target: T6, ELK3 (Homo sapiens, UniProt P41970 1-407); settings: protein: recombinant; tags: N-terminal GST; dsDNA, one strand shown
T6 sequence: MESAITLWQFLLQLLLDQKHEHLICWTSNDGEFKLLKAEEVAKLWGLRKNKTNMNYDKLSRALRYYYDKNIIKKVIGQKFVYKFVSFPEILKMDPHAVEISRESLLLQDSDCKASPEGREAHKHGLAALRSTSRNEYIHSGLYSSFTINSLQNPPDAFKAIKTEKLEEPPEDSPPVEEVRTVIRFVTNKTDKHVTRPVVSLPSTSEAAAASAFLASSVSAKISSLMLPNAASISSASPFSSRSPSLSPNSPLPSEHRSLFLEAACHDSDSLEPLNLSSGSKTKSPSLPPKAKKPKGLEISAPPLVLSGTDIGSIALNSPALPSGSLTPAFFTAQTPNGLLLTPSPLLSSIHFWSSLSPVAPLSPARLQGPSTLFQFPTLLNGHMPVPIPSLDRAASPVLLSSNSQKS
Summary of the method: as §1

FEV = target: T7, FEV (Homo sapiens, UniProt Q99581 1-238); settings: protein: recombinant; tags: N-terminal GST; dsDNA, one strand shown
T7 sequence: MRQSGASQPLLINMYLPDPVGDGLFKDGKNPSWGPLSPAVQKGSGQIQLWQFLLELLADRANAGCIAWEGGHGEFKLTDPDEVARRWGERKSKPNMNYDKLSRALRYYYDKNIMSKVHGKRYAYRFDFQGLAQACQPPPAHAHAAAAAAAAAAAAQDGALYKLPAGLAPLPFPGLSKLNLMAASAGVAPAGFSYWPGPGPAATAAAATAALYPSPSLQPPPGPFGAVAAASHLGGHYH
Summary of the method: as §1

ETV5 = ETV5 (Homo sapiens, UniProt P41161 1-510); settings: protein: recombinant; tags: N-terminal GST; dsDNA, one strand shown
Summary of the method: as §1

HSF1 = HSF1 (Homo sapiens, UniProt Q00613 1-529); settings: protein: recombinant; tags: N-terminal GST; chain copies: 3; dsDNA, one strand shown
Summary of the method: as §1

SPIC = target: T8, SPIC (Homo sapiens, UniProt Q8N5J4 1-248); settings: protein: recombinant; tags: N-terminal GST; dsDNA, one strand shown
T8 sequence: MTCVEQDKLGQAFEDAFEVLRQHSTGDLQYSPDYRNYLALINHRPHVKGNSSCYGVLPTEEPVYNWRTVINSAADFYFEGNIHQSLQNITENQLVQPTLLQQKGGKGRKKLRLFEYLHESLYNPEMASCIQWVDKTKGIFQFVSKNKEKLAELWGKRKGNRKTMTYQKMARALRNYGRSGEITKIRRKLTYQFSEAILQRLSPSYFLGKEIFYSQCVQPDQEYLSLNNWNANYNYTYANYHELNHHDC
Summary of the method: as §1

ELF4 = ELF4 (Homo sapiens, UniProt Q99607 1-663); settings: protein: recombinant; tags: N-terminal GST; dsDNA, one strand shown
Summary of the method: as §1

ELK4 = target: T9, ELK4 (Homo sapiens, UniProt P28324-2 1-405); settings: protein: recombinant; tags: N-terminal GST; dsDNA, one strand shown
T9 sequence: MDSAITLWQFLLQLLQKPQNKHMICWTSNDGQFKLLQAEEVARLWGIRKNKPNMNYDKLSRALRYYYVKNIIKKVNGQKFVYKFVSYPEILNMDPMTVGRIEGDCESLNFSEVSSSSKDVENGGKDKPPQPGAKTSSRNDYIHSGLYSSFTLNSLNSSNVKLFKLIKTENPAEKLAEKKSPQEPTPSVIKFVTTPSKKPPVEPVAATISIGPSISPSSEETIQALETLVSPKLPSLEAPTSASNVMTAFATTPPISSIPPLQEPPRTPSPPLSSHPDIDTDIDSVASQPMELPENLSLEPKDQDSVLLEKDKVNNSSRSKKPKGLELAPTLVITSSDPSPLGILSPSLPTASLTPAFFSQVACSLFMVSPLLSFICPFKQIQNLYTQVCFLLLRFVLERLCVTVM
Summary of the method: as §1

ETV2 = target: T10, ETV2 (Homo sapiens, UniProt O00321 1-342); settings: protein: recombinant; tags: N-terminal GST; dsDNA, one strand shown
T10 sequence: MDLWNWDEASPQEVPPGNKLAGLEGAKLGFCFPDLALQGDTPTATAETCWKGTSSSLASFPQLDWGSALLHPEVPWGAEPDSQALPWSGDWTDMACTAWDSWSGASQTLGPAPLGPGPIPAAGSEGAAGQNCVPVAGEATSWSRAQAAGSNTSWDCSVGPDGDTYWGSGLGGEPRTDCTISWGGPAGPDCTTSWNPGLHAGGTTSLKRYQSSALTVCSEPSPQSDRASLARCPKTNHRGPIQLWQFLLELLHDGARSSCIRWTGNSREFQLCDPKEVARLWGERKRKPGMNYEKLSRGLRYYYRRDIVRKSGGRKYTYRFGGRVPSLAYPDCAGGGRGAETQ
Summary of the method: as §1

ELF3 = target: T11, ELF3 (Homo sapiens, UniProt P78545 1-371); settings: protein: recombinant; tags: N-terminal GST; dsDNA, one strand shown
T11 sequence: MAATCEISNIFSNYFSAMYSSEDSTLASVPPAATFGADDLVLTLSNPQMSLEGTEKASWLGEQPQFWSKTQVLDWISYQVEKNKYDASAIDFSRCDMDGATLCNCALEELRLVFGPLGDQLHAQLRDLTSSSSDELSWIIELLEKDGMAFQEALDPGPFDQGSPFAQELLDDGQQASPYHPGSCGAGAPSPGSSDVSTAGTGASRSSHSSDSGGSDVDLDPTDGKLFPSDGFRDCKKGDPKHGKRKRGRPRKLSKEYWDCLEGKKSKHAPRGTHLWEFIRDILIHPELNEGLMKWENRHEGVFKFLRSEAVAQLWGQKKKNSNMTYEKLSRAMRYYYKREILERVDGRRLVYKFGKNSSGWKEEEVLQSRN
Summary of the method: as §1

CRX = CRX (Homo sapiens, UniProt O43186 1-299); settings: protein: recombinant; tags: N-terminal GST; dsDNA, one strand shown
Summary of the method: as §1

ETV1 = ETV1 (Homo sapiens, UniProt P50549 1-477); settings: protein: recombinant; tags: N-terminal GST; dsDNA, one strand shown
Summary of the method: as §1

Sequence of SPIB (Q01892 whole entry): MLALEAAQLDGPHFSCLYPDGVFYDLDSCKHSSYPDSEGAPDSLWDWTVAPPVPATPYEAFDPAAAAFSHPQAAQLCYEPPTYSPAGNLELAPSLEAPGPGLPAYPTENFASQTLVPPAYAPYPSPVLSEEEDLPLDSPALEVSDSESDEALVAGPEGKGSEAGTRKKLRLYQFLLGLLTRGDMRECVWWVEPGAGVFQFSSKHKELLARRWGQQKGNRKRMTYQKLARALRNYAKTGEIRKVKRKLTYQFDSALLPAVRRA
Sequence of ELF4 (Q99607 whole entry): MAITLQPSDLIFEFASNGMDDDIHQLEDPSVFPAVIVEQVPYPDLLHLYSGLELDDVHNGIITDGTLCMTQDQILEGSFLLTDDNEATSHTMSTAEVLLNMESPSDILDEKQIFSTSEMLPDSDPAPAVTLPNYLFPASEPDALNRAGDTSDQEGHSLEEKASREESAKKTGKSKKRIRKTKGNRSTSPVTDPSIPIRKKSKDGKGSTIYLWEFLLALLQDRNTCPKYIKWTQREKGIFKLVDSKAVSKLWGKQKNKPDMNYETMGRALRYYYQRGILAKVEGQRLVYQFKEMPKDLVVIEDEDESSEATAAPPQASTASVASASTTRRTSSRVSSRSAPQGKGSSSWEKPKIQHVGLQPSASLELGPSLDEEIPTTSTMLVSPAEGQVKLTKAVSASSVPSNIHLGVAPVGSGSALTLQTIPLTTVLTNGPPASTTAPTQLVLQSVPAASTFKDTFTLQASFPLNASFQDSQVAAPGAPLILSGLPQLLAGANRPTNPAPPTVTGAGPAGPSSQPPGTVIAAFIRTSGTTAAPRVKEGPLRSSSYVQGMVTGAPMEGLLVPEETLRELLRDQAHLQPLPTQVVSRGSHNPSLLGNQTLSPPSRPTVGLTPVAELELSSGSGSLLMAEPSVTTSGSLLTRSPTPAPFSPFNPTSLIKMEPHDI
Sequence of ELF1 (P32519 whole entry): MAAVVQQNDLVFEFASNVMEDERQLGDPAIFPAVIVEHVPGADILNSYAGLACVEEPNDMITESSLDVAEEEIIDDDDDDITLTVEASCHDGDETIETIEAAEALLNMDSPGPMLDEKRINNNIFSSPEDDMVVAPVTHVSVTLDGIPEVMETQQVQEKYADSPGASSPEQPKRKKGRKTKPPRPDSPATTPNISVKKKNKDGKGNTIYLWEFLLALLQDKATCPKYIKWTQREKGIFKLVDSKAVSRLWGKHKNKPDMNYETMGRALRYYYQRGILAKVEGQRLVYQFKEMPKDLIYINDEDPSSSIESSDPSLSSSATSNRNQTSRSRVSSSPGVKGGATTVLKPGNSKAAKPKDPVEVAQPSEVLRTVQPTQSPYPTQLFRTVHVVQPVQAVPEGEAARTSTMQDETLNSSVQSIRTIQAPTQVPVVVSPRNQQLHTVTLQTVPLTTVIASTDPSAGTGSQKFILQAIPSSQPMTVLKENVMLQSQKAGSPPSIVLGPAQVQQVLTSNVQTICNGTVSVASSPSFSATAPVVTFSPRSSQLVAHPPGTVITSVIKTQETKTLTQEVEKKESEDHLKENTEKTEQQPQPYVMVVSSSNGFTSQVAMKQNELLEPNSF
Sequence of ETV1 (P50549 whole entry): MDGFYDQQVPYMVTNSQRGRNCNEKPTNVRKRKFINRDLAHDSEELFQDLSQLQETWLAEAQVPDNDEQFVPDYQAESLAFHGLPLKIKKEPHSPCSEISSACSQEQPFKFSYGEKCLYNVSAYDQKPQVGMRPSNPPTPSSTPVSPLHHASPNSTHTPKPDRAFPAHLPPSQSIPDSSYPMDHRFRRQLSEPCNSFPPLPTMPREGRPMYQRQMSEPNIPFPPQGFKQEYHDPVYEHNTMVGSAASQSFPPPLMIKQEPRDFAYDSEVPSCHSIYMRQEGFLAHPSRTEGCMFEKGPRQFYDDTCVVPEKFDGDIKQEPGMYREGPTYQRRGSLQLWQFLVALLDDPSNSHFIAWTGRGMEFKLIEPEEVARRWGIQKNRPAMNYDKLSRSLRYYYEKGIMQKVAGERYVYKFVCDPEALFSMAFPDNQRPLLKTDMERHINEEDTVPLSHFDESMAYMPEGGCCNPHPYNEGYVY
Sequence of HSF1 (Q00613 whole entry): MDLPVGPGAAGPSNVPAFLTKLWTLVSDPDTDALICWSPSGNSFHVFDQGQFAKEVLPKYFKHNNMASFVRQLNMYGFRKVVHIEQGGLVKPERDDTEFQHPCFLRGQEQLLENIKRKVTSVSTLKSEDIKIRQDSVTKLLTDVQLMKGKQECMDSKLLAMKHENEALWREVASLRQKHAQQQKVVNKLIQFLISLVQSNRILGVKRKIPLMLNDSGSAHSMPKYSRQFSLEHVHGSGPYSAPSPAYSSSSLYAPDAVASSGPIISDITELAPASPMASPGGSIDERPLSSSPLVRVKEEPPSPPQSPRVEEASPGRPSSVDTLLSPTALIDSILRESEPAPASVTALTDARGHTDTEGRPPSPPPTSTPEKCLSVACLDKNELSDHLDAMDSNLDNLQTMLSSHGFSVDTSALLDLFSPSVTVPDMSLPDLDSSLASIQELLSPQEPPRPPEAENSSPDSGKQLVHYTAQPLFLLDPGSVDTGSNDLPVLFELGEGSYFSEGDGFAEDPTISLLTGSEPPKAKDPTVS
Sequence of CRX (O43186 whole entry): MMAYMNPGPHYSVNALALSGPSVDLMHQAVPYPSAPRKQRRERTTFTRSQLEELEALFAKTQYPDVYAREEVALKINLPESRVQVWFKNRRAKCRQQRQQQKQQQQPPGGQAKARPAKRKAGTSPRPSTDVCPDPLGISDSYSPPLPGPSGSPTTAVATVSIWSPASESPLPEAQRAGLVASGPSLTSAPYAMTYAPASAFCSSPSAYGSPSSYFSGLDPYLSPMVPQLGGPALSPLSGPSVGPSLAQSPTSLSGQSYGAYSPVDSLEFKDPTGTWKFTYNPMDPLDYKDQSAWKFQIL
Sequence of ETV5 (P41161 whole entry): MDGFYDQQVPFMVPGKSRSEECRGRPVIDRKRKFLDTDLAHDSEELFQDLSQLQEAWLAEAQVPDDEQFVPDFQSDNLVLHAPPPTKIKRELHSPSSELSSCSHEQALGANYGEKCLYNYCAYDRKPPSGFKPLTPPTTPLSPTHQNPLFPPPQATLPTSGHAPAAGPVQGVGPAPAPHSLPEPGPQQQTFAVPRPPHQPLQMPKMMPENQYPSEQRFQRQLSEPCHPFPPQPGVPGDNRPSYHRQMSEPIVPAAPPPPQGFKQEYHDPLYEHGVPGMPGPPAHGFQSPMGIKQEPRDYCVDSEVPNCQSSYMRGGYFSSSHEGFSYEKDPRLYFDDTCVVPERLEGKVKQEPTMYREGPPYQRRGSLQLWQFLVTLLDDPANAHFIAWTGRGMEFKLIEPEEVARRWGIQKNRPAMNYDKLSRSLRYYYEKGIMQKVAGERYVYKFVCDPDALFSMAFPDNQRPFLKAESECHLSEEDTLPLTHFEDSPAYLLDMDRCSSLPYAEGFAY

GCTTAC
binding signal (FLI1): 1.19 fold enrichment (6-mer frequency, TF over GST control)
binding signal (ELK1): 1.12 fold enrichment (6-mer frequency, TF over GST control)
binding signal (GABPA): 1.05 fold enrichment (6-mer frequency, TF over GST control)
binding signal (ERG): 1.19 fold enrichment (6-mer frequency, TF over GST control)
binding signal (ELF1): 1.15 fold enrichment (6-mer frequency, TF over GST control)
binding signal (EHF): 1.16 fold enrichment (6-mer frequency, TF over GST control)
binding signal (SPI1): 1.12 fold enrichment (6-mer frequency, TF over GST control)
binding signal (SPIB): 1.12 fold enrichment (6-mer frequency, TF over GST control)
binding signal (ELK3): 1.23 fold enrichment (6-mer frequency, TF over GST control)
binding signal (FEV): 1.15 fold enrichment (6-mer frequency, TF over GST control)
binding signal (ETV5): 1.12 fold enrichment (6-mer frequency, TF over GST control)
binding signal (HSF1): 1.44 fold enrichment (6-mer frequency, TF over GST control)
binding signal (SPIC): 1.21 fold enrichment (6-mer frequency, TF over GST control)
binding signal (ELF4): 1.1 fold enrichment (6-mer frequency, TF over GST control)
binding signal (ELK4): 1.1 fold enrichment (6-mer frequency, TF over GST control)
binding signal (ETV2): 1.22 fold enrichment (6-mer frequency, TF over GST control)
binding signal (ELF3): 1.4 fold enrichment (6-mer frequency, TF over GST control)
binding signal (CRX): 2.01 fold enrichment (6-mer frequency, TF over GST control)
binding signal (ETV1): 1.22 fold enrichment (6-mer frequency, TF over GST control)
